Reference: PubChem BioAssay (NCI)
About 79,000 compounds went through this panel and 15% of them were active in at least one assay; those are over-represented in the sample as a whole. Activity calls are given as the source filed them. No stated cut-off is given here; in the data, active means growth inhibition above about 70%; inactive means the rest.

Tests used:
[1] = NCI Yeast Anticancer Drug Screen. Data for the mec2-1 strain (AID 157); settings: S. cerevisiae mec2-1 strain, stronger effect = higher value
Summary of the method: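 Using mec2-1 yeast: add compound, measure growth, express inhibition versus vehicle-treated cultures.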

[2] = NCI Yeast Anticancer Drug Screen. Data for the rad14 strain (AID 159);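 further: 0% = growth of vehicle-treated control cultures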; settings: S. cerevisiae rad14 strain growth inhibition, stronger effect = higher value
Summary of the method: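 Growth inhibition vs vehicle controls; genetically altered yeast strain (DNA damage repair defect) treated with test compounds.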

[3] = NCI Yeast Anticancer Drug Screen. Data for the sgs1 mgt1 strain (AID 161);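 further: 0% = growth of cultures given vehicle only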; settings: S. cerevisiae sgs1 mgt1 strain, stronger effect = higher value
Summary of the method: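 This yeast growth screen uses a strain with defined DNA-repair lesions; compound-treated growth is compared with vehicle-treated growth.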

[4] = NCI Yeast Anticancer Drug Screen. Data for the CLN2oe strain (AID 163);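 further: 0% = growth of vehicle-only control cultures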; settings: S. cerevisiae CLN2oe strain, stronger effect = higher value
Summary of the method: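 Whole-cell yeast growth assay. A strain engineered for altered cell-cycle control received compound, and inhibition relative to vehicle-treated cultures was recorded.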

[5] = NCI Yeast Anticancer Drug Screen. Data for the cln2 rad14 strain (AID 165);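 further: 0% = growth equal to vehicle treated cultures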; settings: S. cerevisiae cln2 rad14 strain, stronger effect = higher value
Summary of the method: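 Yeast strain cln2 rad14, bearing defects in cell cycle control and DNA repair, serves as the test system; values reflect growth inhibition compared with vehicle.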

[6] = NCI Yeast Anticancer Drug Screen. Data for the bub3 strain (AID 167); settings: S. cerevisiae bub3 mutant strain, stronger effect = higher value
Summary of the method: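 Readout: yeast growth inhibition, expressed relative to vehicle-only wells. The test organism is a mutant strain from a panel with lesions in DNA repair or checkpoint genes.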

[7] = NCI Yeast Anticancer Drug Screen. Data for the wt2 strain (AID 169);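 further: 0% = growth of vehicle-treated yeast cultures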; settings: S. cerevisiae wt2 strain growth inhibition, stronger effect = higher value
Summary of the method: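 Treated yeast vs. vehicle-treated yeast: growth inhibition determined.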

[8] = NCI Yeast Anticancer Drug Screen. Data for the mlh1 strain (AID 171);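 further: 0% = growth of vehicle-treated control cultures of the same strain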; settings: S. cerevisiae mlh1 strain growth inhibition, stronger effect = higher value
Summary of the method: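 A yeast strain with a defined genetic lesion serves as the test organism. Cultures receive compound or vehicle, and growth is measured.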

[9] = NCI Yeast Anticancer Drug Screen. Data for the sgs1 strain (AID 173);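 further: 0% = growth of vehicle-only control cultures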; settings: S. cerevisiae sgs1 mutant, stronger effect = higher value
Summary of the method: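 A genetically defined yeast mutant is incubated with the test compound, and its growth is compared to that of the same strain given vehicle.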

[10] = NCI Yeast Anticancer Drug Screen. Data for the mlh1 rad18 strain (AID 175); settings: S. cerevisiae mlh1 rad18 strain growth inhibition, stronger effect = higher value
Summary of the method: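 Steps: expose repair-defective yeast to compound; measure growth; express inhibition against vehicle-treated controls.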

[11] = NCI Yeast Anticancer Drug Screen. Data for the rad18 strain (AID 177); settings: S. cerevisiae rad18 mutant growth inhibition, stronger effect = higher value
Summary of the method: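 Measured value is growth inhibition of a yeast strain bearing a DNA repair alteration, referenced to vehicle-treated cells.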

[12] = NCI Yeast Anticancer Drug Screen. Data for the wt1 strain (AID 149);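 further: 0% = growth of vehicle-treated wt1 cultures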; settings: S. cerevisiae wt1 strain (SPY 50644) growth inhibition, stronger effect = higher value
Summary of the method: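 Growth inhibition read against vehicle controls after compound exposure of the wt1 yeast strain.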

[13] = NCI Yeast Anticancer Drug Screen. Data for the rad50EPP+ strain (AID 151);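 further: 0% = growth of vehicle-treated control cultures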; settings: S. cerevisiae rad50 mutant strain, stronger effect = higher value
Summary of the method: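 Read-out is yeast growth inhibition relative to vehicle; cells used were the rad50EPP+ strain.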

[14] = NCI Yeast Anticancer Drug Screen. Data for the mgt1 strain (AID 153); settings: S. cerevisiae mgt1 mutant growth inhibition, stronger effect = higher value
Summary of the method: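 Measured: inhibition of mgt1 yeast growth by compound, normalized to vehicle-treated cultures.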

[15] = NCI Yeast Anticancer Drug Screen. Data for the rad50 strain (AID 155);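 further: 0% = growth of vehicle-only cultures of the same strain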; settings: S. cerevisiae rad50 strain growth inhibition, stronger effect = higher value
Summary of the method: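 Readout: growth inhibition relative to vehicle-treated cultures. Compound exposure was carried out in a genetically defined yeast strain deficient in DNA damage repair.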

[16] = at 5.0 µM (retest, dose inferred, filed as 0.5)
[17] = at 50.0 µM (retest, dose inferred, filed as 5.0)

Measured: growth inhibition

CC(C)/C(Cl)=N\OC(=O)Nc1ccccc1F
inactive: [1]; at 100.0 µM 31% | [2]; at 1.2 µM 6% | [2]; at 3.7 µM 14% | [2]; at 11.0 µM 9% | [2]; at 33.0 µM 23% | [2]; at 100.0 µM 26% | [3]; [16] -38% | [3]; at 50.0 µM 62.5% | [4]; at 1.2 µM 15% | [4]; at 3.7 µM 14% | [4]; at 11.0 µM 19% | [4]; at 33.0 µM 19% | [4]; at 100.0 µM 23% | [5]; [16] 23% | [5]; [17] 37% | [5]; at 50.0 µM 35.1% | [6]; at 1.2 µM 55% | [6]; [16] 49% | [7]; at 1.2 µM 0% | [7]; at 3.7 µM 5% | [7]; at 11.0 µM 15% | [7]; at 33.0 µM 41% | [7]; at 100.0 µM 29% | [8]; at 1.2 µM 3% | [8]; at 3.7 µM 5% | [8]; at 11.0 µM 14% | [8]; at 33.0 µM 22% | [8]; at 100.0 µM 20% | [9]; at 1.2 µM 6% | [9]; at 3.7 µM 13% | [9]; at 11.0 µM 34% | [9]; at 33.0 µM 60% | [9]; at 100.0 µM 49% | [10]; [16] -15% | [10]; [17] 66% | [10]; at 50.0 µM 58.9% | [11]; at 1.2 µM -6% | [11]; at 3.7 µM 3% | [11]; at 11.0 µM 17% | [11]; at 33.0 µM 43% | [11]; at 100.0 µM 41%
active: [3]; [17] 82% | [6]; at 3.7 µM 83% | [6]; at 11.0 µM 92% | [6]; at 33.0 µM 93% | [6]; [17] 98% | [6]; at 50.0 µM 82% | [6]; at 100.0 µM 94%

C(=C\c1ccccc1)/COc1ccccc1C(N1CCOCC1)n1nc2ccccc2n1 (centres undefined)
active: [12]; at 33.0 µM 88% | [12]; at 100.0 µM 98% | [13]; at 100.0 µM 95% | [14]; at 33.0 µM 91% | [14]; at 100.0 µM 98% | [15]; at 33.0 µM 96% | [15]; [17] 98% | [15]; at 50.0 µM 98.1% | [15]; at 100.0 µM 97% | [1]; at 33.0 µM 86% | [1]; [17] 95% | [1]; at 50.0 µM 98.8% | [1]; at 100.0 µM 98% | [2]; at 33.0 µM 97% | [2]; at 100.0 µM 98% | [3]; [17] 97% | [3]; at 50.0 µM 97.9% | [4]; at 100.0 µM 93% | [5]; [17] 81% | [5]; at 50.0 µM 91.2% | [6]; at 33.0 µM 86% | [6]; [17] 98% | [6]; at 50.0 µM 98.3% | [6]; at 100.0 µM 97% | [7]; at 33.0 µM 95% | [7]; at 100.0 µM 99% | [8]; at 33.0 µM 93% | [8]; at 100.0 µM 97% | [10]; [17] 99% | [10]; at 50.0 µM 99% | [11]; at 33.0 µM 86% | [11]; at 100.0 µM 98%
inactive: [12]; at 1.2 µM 32% | [12]; at 3.7 µM 36% | [12]; at 11.0 µM 33% | [13]; at 1.2 µM -5% | [13]; at 3.7 µM 1% | [13]; at 11.0 µM 25% | [13]; at 33.0 µM 64% | [14]; at 1.2 µM 8% | [14]; at 3.7 µM 9% | [14]; at 11.0 µM 20% | [15]; at 1.2 µM -6% | [15]; at 3.7 µM -21% | [15]; [16] -9% | [15]; at 11.0 µM 8% | [1]; at 1.2 µM -19% | [1]; at 3.7 µM -13% | [1]; [16] 3% | [1]; at 11.0 µM -1% | [2]; at 1.2 µM -4% | [2]; at 3.7 µM 0% | [2]; at 11.0 µM 35% | [3]; [16] -1% | [4]; at 1.2 µM 0% | [4]; at 3.7 µM -9% | [4]; at 11.0 µM -10% | [4]; at 33.0 µM 11% | [5]; [16] 11% | [6]; at 1.2 µM 1% | [6]; at 3.7 µM -14% | [6]; [16] 3% | [6]; at 11.0 µM -4% | [7]; at 1.2 µM -4% | [7]; at 3.7 µM 1% | [7]; at 11.0 µM 25% | [8]; at 1.2 µM -2% | [8]; at 3.7 µM -2% | [8]; at 11.0 µM 37% | [10]; [16] 16% | [11]; at 1.2 µM -2% | [11]; at 3.7 µM -7% | [11]; at 11.0 µM 6%

N#Cc1ccc(C2NN=CC23C(=O)c2ccccc2OC3c2ccccc2)cc1 (centres undefined)
inactive: [12]; at 1.2 µM 0% | [12]; at 3.7 µM 0% | [12]; at 11.0 µM -1% | [12]; at 33.0 µM -2% | [12]; at 100.0 µM 2% | [13]; at 1.2 µM -2% | [13]; at 3.7 µM 0% | [13]; at 11.0 µM -1% | [13]; at 33.0 µM -3% | [13]; at 100.0 µM 3% | [14]; at 1.2 µM -4% | [14]; at 3.7 µM -2% | [14]; at 11.0 µM 5% | [14]; at 33.0 µM -3% | [14]; at 100.0 µM 2% | [15]; at 1.2 µM 2% | [15]; at 3.7 µM 4% | [15]; [16] 10% | [15]; at 11.0 µM -6% | [15]; at 33.0 µM 5% | [15]; [17] 66% | [15]; at 100.0 µM 3% | [1]; at 1.2 µM 2% | [1]; at 3.7 µM -2% | [1]; [16] -19% | [1]; at 11.0 µM -3% | [1]; at 33.0 µM -4% | [1]; at 100.0 µM 1% | [2]; at 1.2 µM 0% | [2]; at 3.7 µM 1% | [2]; at 11.0 µM 5% | [2]; at 33.0 µM 3% | [2]; at 100.0 µM 3% | [3]; [16] -22% | [5]; [16] -16% | [5]; [17] 38% | [5]; at 50.0 µM 61% | [6]; at 1.2 µM -7% | [6]; at 3.7 µM 0% | [6]; [16] -28% | [6]; at 11.0 µM 7% | [6]; at 33.0 µM -2% | [6]; [17] 16% | [6]; at 50.0 µM 64% | [6]; at 100.0 µM 0% | [9]; at 1.2 µM 0% | [9]; at 3.7 µM -4% | [9]; at 11.0 µM -3% | [9]; at 33.0 µM -3% | [9]; at 100.0 µM -1% | [10]; [16] -14% | [10]; [17] 60% | [10]; at 50.0 µM 56.4% | [11]; at 1.2 µM -3% | [11]; at 3.7 µM -4% | [11]; at 11.0 µM -3% | [11]; at 33.0 µM -16% | [11]; at 100.0 µM -1%
active: [15]; at 50.0 µM 73.3% | [1]; [17] 85% | [1]; at 50.0 µM 77% | [3]; [17] 93% | [3]; at 50.0 µM 77.5%
